This excerpt belongs to a sample that is enriched for hits.
miR122 inh: miR-122 suppressors via Renilla sensor increase, primary screen, cell-based, Huh7 psiCHECK-miR122, Renilla luciferase, single point; 340,000 compounds, 0.14% hits; activation, % at 12.5 µM; 48 h;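 active means mean activation of 30% or more, with every replicate also reaching 30%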;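 further: 0% = median of neutral control wells and 100% = median of positive control wells; higher luciferase signal means stronger suppression of miR-122 activity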
An asterisk follows results filed as active.

SMILES | miR122 inh
CCCC(=O)Nc1ccc2c(c1)C(=O)N(C)[C@@H]1CC[C@H](CC(=O)NCC(F)(F)F)O[C@H]1CO2 | 37*
C/C=C/c1cnc2c(c1)C(=O)N([C@H](C)CO)C[C@@H](C)[C@H](CN(C)C(=O)Cc1cccnc1)O2 | -2
CC(C)C#Cc1ccc2c(c1)O[C@H](CN(C)C(=O)c1ccncc1)[C@H](C)CN([C@@H](C)CO)S2(=O)=O | 40*
C[C@@H]1CN([C@@H](C)CO)C(=O)c2cc(C#Cc3ccc(F)cc3)cnc2O[C@@H]1CN(C)CC1CCOCC1 | 0
C[C@H](CO)N1C[C@H](C)[C@H](CN(C)Cc2ccc(Cl)c(Cl)c2)Oc2c(NC(=O)Nc3ccc4c(c3)OCO4)cccc2C1=O | -91
C[C@H](CO)N1C[C@H](C)[C@H](CN(C)C(=O)NC2CCCC2)Oc2ncc(Br)cc2C1=O | -3
CO[C@@H]1CN(C)C(=O)c2ccc(NC(=O)Nc3ccccc3)cc2OC[C@@H](C)N(C(C)=O)C[C@@H]1C | -2
C[C@H](CO)N1C[C@H](C)[C@@H](CN(C)C(=O)c2ccccn2)Oc2ncc(-c3cccc(F)c3)cc2C1=O | -6
Cc1nnc(NC(=O)CSc2nc(C(C)C)nc3sc(C)c(C)c23)s1 | 55*
COc1ccccc1C#Cc1ccc2c(c1)O[C@H](CN(C)Cc1cncnc1)[C@@H](C)CN([C@H](C)CO)S2(=O)=O | -22
C[C@H]1CN([C@@H](C)CO)C(=O)c2cc(C3=CCCCC3)cnc2O[C@@H]1CN(C)CC1CCOCC1 | -3
CO[C@@H]1CN(C)C(=O)c2ccc(NC(=O)NC(C)C)cc2OC[C@H](C)NC[C@@H]1C | -57
COc1cccc(C(=O)Nc2ccc(C(=O)O)cc2)c1 | -113
COc1ccc(-c2ccc3c(c2)O[C@H](CN(C)C(=O)c2ccccc2F)[C@H](C)CN([C@@H](C)CO)S3(=O)=O)cc1 | 13
COc1ccc(C#Cc2cnc3c(c2)C(=O)N([C@H](C)CO)C[C@H](C)[C@@H](CN(C)CC2CCCC2)O3)cc1 | 1
C[C@@H]1CN([C@@H](C)CO)C(=O)Cc2cc(NC(=O)NC3CCCCC3)ccc2O[C@H]1CN(C)Cc1ccncc1 | 3
COc1ccccc1-c1cnc2c(c1)C(=O)N([C@@H](C)CO)C[C@H](C)[C@@H](CN(C)C(=O)c1ccccc1)O2 | -5
Cc1cc(C)cc(OCC(O)CN2CCC(CN3C(=O)c4cccc5cccc(c45)C3=O)CC2)c1 (stereo not drawn) | 67*
C[C@H]1CN([C@@H](C)CO)C(=O)c2cc(-c3cccc(F)c3)cnc2O[C@H]1CN(C)Cc1ccncc1 | 3
COc1ccc(OC)c(Nc2cc(C)nc3nc(C)nn23)c1 | -107
CO[C@@H]1CN(C)C(=O)c2cc(NC(=O)Cc3ccccc3)ccc2OC[C@@H](C)N(C)C[C@H]1C | -6
COCC(=O)N(C)C[C@@H]1Oc2cc(-c3cncnc3)ccc2S(=O)(=O)N([C@H](C)CO)C[C@@H]1C | 0
C[C@H](CO)N1C[C@H](C)[C@@H](CN(C)CC2CCCCC2)Oc2c(NS(=O)(=O)c3cccs3)cccc2C1=O | 33*
C[C@H](CO)N1C[C@H](C)[C@H](CN(C)C(=O)C2CCOCC2)Oc2cc(-c3ccc(C(=O)N(C)C)cc3)ccc2S1(=O)=O | 4
C[C@@H]1CN([C@H](C)CO)C(=O)c2cc(/C=C/c3ccccc3)cnc2O[C@@H]1CN(C)S(=O)(=O)c1ccc(F)cc1 | 8
SMILES | miR122 inh
C[C@H]1CN([C@@H](C)CO)C(=O)c2cc(C#CC3(O)CCCC3)cnc2O[C@H]1CN(C)S(=O)(=O)c1cccc(F)c1 | -4
NC(=O)Cn1cc(/C=N\NS(=O)(=O)c2ccc(F)cc2)c2ccccc21 | -135
CCCC#Cc1ccc2c(c1)O[C@H](CN(C)C(=O)CC)[C@@H](C)CN([C@@H](C)CO)S2(=O)=O | -34
CCC(=O)N1C[C@H](C)[C@@H](OC)CN(C)C(=O)c2ccc(NS(C)(=O)=O)cc2OC[C@@H]1C | 1
COCC#Cc1ccc2c(c1)O[C@H](CN(C)C(C)=O)[C@H](C)CN([C@@H](C)CO)S2(=O)=O | 1
C[C@H](CO)N1C[C@H](C)[C@@H](CN(C)C(=O)C2CCCCC2)Oc2ncc(-c3ccccc3F)cc2C1=O | 1
O=C(NC[C@@H]1[C@H](c2ccccc2)[C@@H](CO)N1C(=O)C1CC1)NC1CCCC1 | -108
Cc1cc(C(C)(C)CC(C)(C)C)ccc1OCCOCC[N+](C)(C)Cc1ccccc1 | 58*
C[C@@H]1CN([C@@H](C)CO)S(=O)(=O)c2ccc(C#C[C@@H](C)O)cc2O[C@H]1CN(C)Cc1ccc(-c2ccccc2)cc1 | 41*
C[C@H]1CN([C@@H](C)CO)S(=O)(=O)c2ccc(-c3ccc(C(=O)N(C)C)cc3)cc2O[C@@H]1CN(C)C | 2
CC(C)C#Cc1cnc2c(c1)C(=O)N([C@H](C)CO)C[C@@H](C)[C@H](CN(C)C(=O)c1ccccc1)O2 | 1
COc1ccc(C#Cc2ccc3c(c2)O[C@@H](CN(C)C)[C@@H](C)CN([C@H](C)CO)S3(=O)=O)cc1 | 3
CCS(=O)(=O)Nc1ccc2c(c1)C(=O)N(C)C[C@@H](OC)[C@H](C)CN(Cc1cccnc1)[C@H](C)CO2 | 0
Cc1cc(C)cc(NS(=O)(=O)c2ccc(NC(=S)NC(=O)c3cccs3)cc2)c1 | -133
C[C@@H]1CN([C@@H](C)CO)S(=O)(=O)c2ccc(C#CC3CC3)cc2O[C@@H]1CN(C)C(=O)c1cccc(F)c1 | 42*
